G9a block: G9a (human) methyltransferase inhibition; AID 504332; Potency, µM (highest dose often 102 µM), inactives show at the highest dose activity, negative = inhibition, most hits filed as inhibitors; Q96KQ7; G9a H3K9 monomethylation, AlphaScreen, 2 h; 350,000 tested, 8.8% active; also: % is scaled to controls: 0 for no effect and ±100 for the full control effect; nearly all actives have a fitted effect of over 75% in size
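Step 1: enzyme (final 20 nM) with compound, 15 min RT. Step 2: substrate peptide 500 nM and SAM 20 uM, 2 h RT. Step 3: anti-H3K9me1 antibody and AlphaScreen beads, 10 min, then plate read.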
Sfp PPTase inh: inhibitors of Bacillus subtilis Sfp phosphopantetheinyl transferase | Q9F4F7 | Biochemical Sfp PPTase activity, qHTS | Potency, µM, for inactives: largest response in the series, negative = inhibition, usual class: inhibitors | 310,000 tested, 3.5% active;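 also: the enzyme is Sfp with the accession as filed and its product quenches rhodamine fluorescence; 0% = enzyme reaction without inhibitor and -100% = no enzyme wells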
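Sfp 15 nM + cpd, 15 min RT; start w/ rhodamine-CoA 5 uM, BHQ-2-YbbR 12.5 uM (final); 50 mM Hepes pH 7.6, 10 mM MgCl2, 0.01% NP-40, 0.01% BSA; read 525/598 nm at 0 and 30 min.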
12-LOX inh: inhibitors of human 12S-lipoxygenase ALOX12; 580,000 tested, 1.1% active; Potency, µM (doses to about 108 µM), for the others: top-dose activity change, negative = inhibition, hits mostly inhibitors; AID 1671190; P18054; purified 12hLO, xylenol orange hydroperoxide absorbance; also: % is scaled to controls: 0 for no effect and ±100 for the full control effect
Target sequence (P18054 whole entry, looked up): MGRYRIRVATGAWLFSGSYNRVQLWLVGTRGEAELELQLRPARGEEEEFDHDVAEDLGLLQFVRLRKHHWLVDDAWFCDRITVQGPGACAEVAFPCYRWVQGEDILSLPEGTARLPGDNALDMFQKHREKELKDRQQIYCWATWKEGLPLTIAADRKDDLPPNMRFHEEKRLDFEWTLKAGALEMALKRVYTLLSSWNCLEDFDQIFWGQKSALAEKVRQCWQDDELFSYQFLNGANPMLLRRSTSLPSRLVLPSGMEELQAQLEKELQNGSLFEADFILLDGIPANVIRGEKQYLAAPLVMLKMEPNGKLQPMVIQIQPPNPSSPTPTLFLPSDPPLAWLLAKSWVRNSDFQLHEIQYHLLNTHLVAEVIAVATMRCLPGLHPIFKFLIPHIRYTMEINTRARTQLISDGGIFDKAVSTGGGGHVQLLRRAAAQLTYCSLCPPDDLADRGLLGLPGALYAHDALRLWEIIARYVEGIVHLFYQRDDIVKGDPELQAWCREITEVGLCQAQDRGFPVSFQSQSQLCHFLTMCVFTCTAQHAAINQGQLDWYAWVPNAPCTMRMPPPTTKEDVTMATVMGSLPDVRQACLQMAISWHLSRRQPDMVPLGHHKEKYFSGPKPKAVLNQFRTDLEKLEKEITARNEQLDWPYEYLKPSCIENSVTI
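Purified human 12hLO at 150 nM in 25 mM Hepes, 0.01% Triton X-100, pH 7.0, preincubated 15 min at room temperature with compound. Reaction started with 40 uM arachidonic acid, 30 min at room temperature. Hydroperoxide measured by Fe-xylenol orange, 573/405 nm absorbance ratio.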
GRP78 ERSR act: inducers of ER stress response in human glioma cells; AID 602332; 420,000 tested, 0.02% active; Potency, µM, for the others: at the highest dose activation, hits mostly activators; U87-MG GRP78 promoter luciferase reporter, 16 h; also: series mostly up to about 76 µM; % of control where 0% means no effect; nearly all actives have a fitted effect of over 35% in size
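Stably transfected U87-MG human glioma cells carrying a GRP78-based luminescent sensor were seeded at 1000 cells/well, pin-dosed with compounds and incubated 16 h. Luciferase reagent was then added, and end-point luminescence was read after 10 min at room temperature.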
VDR inh: vitamin D3 receptor (human) inhibition. P11473. VDR-SRC2-3 peptide fluorescence polarization, 2 h. Potency, µM, without a hit: max response, negative = inhibition, most hits filed as inhibitors. 400,000 tested, 0.93% active. AID 504847; also: % is scaled to controls: 0 for no effect and ±100 for the full control effect
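Inhibition of the VDR/SRC2-3 peptide interaction is quantified by fluorescence polarization. Compounds (23 nl, pintool) incubate with the reagents for 2 hours at ambient room temperature.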
Starred values were filed as active, the others as inactive; i = inactive; ? = inconclusive; nt = no result shown; [ ] = dose if it differs, or a comment. Many of the other results were omitted from the sample, so hits are more common in it than they were. Calls follow the shape of the dose curve; as a rule, active = well fitted curve in the direction sought with a large enough effect; inconclusive = small, poorly fitted or top-dose-only effect, or another doubt; inactive = no such curve, though single readings can be large; an effect the other way counts as inactive or inconclusive. Potency is read from the fitted curve at half-maximal effect.

SMILES | G9a block | Sfp PPTase inh | 12-LOX inh | GRP78 ERSR act | VDR inh
Fc1ccc(Nc2nc(-c3ccncc3)nc3ccccc23)cc1 | -6%[59 µM] | 3% | 11% | -1% | -2%
CCCCCCCCS(=O)C1CCS(=O)(=O)C1 (configuration not stated) | 40µM* | 12% | ? | -1% | -9%
COC(=O)c1[nH]c2ccc(C)cc2c1NC(=O)Nc1ccccc1OC | 40µM* | ? | -9% | -2% | -15%
N#CC1(C#N)C2=C(CCCC2)NC(c2ccccc2)C1(C#N)C#N (configuration not stated) | 18µM* | -6% | nt | nt | nt
COC(=O)C1=C(C)N(Cc2ccc(Br)cc2)C(=S)NC1c1cccc(Br)c1 (configuration not stated) | nt | nt | 40µM* | nt | nt
COC(=O)CNC(=S)NC(=O)c1ccc(C(C)(C)C)cc1 | 18µM* | -12% | ? | 2% | -8%
Cc1cc(Cl)ccc1NC(=S)NC(C)(C)C | 12% | -2% | -10% | 0% | -7%
CCCc1cc(=O)[nH]c(SCC(=O)Nc2c(C)cccc2C)n1 | 2% | 10% | 24% | -2% | -19%
Cc1cc(C)c(Cn2cnc3ccccc32)c(C)c1 | 45µM* | 6% | 45% | 1% | 11%
O=C1[C@H]2[C@H]3[C@H](O)[C@H](O)C/C(=N\OC[C@@H](O)COCc4ccco4)[C@@H]3CC[C@H]2C(=O)N1c1ccc(F)cc1F | 50µM* | 3% | nt | nt | nt
O=[N+]([O-])c1cc(Br)c(O)c(C=Nc2ccc(N3CCOCC3)cc2)c1 | 35µM* | -9% | ? | -3% | ?
Cc1cnc(NC(=O)Cc2ccc3ccccc3c2)s1 | nt | nt | -1% | nt | nt
CCCCC/C=C/C1=CC(=O)C[C@H](c2ccc(OC)cc2)C1 | 4%[0.501 µM] | nt | -7% | -1% | -25%
COc1ccc2nc(/C=N/NC(=O)CCNC(=O)OC(C)(C)C)ccc2c1 | 32µM* | 11% | ? | 1% | 9%
CC(C)NC(=O)c1nc(-c2ccccc2)c2ccccn12 | nt | nt | 51%[176 µM] | nt | nt
COc1ccc(CNc2cc(-c3ccccc3OC)ncn2)c(OC)c1 | -5%[0.501 µM] | 89µM* | ? | -2% | ?
COc1ccc(CNC(=O)C[C@H]2C[C@H](C(=O)N3CCOCC3)[C@@]3(CCC4CCCC4)c4[nH]c5cc(-c6ccco6)ccc5c4CCN3C2=O)cc1OC | nt | nt | 40µM* | -2% | -22%
O=C(NCCc1ccccc1F)c1nc2sccn2c1Br | nt | nt | 12% | nt | nt
S=c1[nH]nc(COc2cccc(Cl)c2)n1Cc1ccccc1 | -32%[12.7 µM] | 13% | -28% | -2% | 1%
Cn1c(Cc2cccc3ccccc23)nnc1SCc1ccc([N+](=O)[O-])cc1 | 10µM* | -4% | ? | -1% | -13%
COc1ccc(CNC(=O)C(=O)Nc2ccc(C)cc2C)cc1 | nt | nt | 29% | nt | nt
O=[N+]([O-])c1ccc(N2CCCCC2)s1 | 22µM* | 50µM* | ? | -1% | -17%
Cc1ccc(-c2nsc(NC(=O)c3oc4ccccc4c3C)n2)s1 | nt | nt | -7% | nt | nt
COc1ccc(NC(=O)COc2ccc(C)c(C)c2)cc1S(=O)(=O)N1CCCCC1 | 56µM* | nt | -12% | 4% | 5%
Cc1cc(C)c2c(=O)cc(C(=O)Nc3ccccc3C)oc2c1 | nt | nt | 45% | nt | nt
SMILES | G9a block | Sfp PPTase inh | 12-LOX inh | GRP78 ERSR act | VDR inh
COC(=O)c1c(N2C(=O)Nc3ccccc3N2O)sc2c1CCCC2 | -9%[59 µM] | 5% | -6% | -1% | -23%
COc1ccc2nc(C)cc(Nc3ccc(N4CCOCC4)cc3)c2c1 | ? | -4% | ? | -5% | 1%
CN1CCN(c2ncnc3scc(-c4ccccc4Cl)c23)CC1 | 17% | 6% | -14% | -4% | -17%
O=C1C=CC(=O)N1CCCCCCCCCCN1C(=O)C=CC1=O | nt | nt | 2µM* | -11% | 16µM*
N#Cc1ccc(/C=C/C(=O)c2ccccc2)cc1 | ? | -5% | 51% | -5% | 14µM*
CC(Sc1cccc[n+]1[O-])C(=O)Nc1ccc([N+](=O)[O-])cc1Cl (configuration not stated) | 50µM* | -3% | -13% | -2% | -17%
O=C(NC1CCCN(c2cc(-c3ccc(F)cc3)[nH]n2)C1)c1c[nH]c2ccccc12 (configuration not stated) | nt | nt | -17% | nt | nt
Cc1ccccc1OCCOCCN1CCCCCC1 | 40µM* | 12% | -11% | -3% | 8%
CC(=O)C1=C(NC(=O)c2ccc(C(F)(F)F)cc2)C[C@@H]2[C@H]1C2(C)C | -8%[59 µM] | 11% | -8% | -3% | -12%
COc1ccc([C@H]2C[C@@H](O)[C@@H](O)[C@@H]2NC(=O)c2nc3ccccc3s2)cc1 | nt | nt | 8%[176 µM] | nt | nt
COc1cc(/C=C2/C(=O)N(c3ccc(C(=O)O)cc3)N=C2C)cc(OC)c1O | 40µM* | 40µM* | 76% | -1% | -1%
COc1cccc(CCC(=O)NCCn2ccn3nc(-c4cccc(OC)c4)cc3c2=O)c1 | nt | nt | 26% | nt | nt
S=c1[nH]nc(-c2ccco2)n1-c1ccc(Cl)cc1 | ? | -15% | 40µM* | 0% | -1%
COCCNc1nnc(SCC(=O)Nc2cc(-c3ccccc3)nn2-c2ccccc2)s1 | 79µM* | 2% | -1% | 1% | -17%
O=C(CNC(=O)c1ccc(Br)o1)Nc1ncccc1O | 28µM* | nt | 3% | 0% | -17%
CCCOc1cccc(C(=O)Nc2scc(-c3ccc(OC)c(OC)c3)c2C(=O)OC)c1 | nt | nt | 30% | nt | nt
CC(C)c1ccc(/C=C(\C#N)C(=O)NC2CCCC2)cc1 | nt | nt | 0% | nt | nt
N[C@H]1CONC1=O | ? | nt | nt | -4% | 0%
CN(Cc1ccc(-n2cccn2)cc1)C(=O)c1cnn2c1NC(c1ccco1)CC2C(F)(F)F (configuration not stated) | ? | 20µM* | 246% | -5% | -20%
CN(C)c1ccc(/C=C2/CCCc3c2nc2ccccc2c3C(=O)O)cc1 | nt | nt | nt | 2% | nt
CSc1nc(-c2ccco2)nn1S(=O)(=O)c1ccccc1 | 20µM* | ? | nt | nt | nt
Cc1nn(C)cc1S(=O)(=O)N1CCN(Cc2cccc(Br)c2)CC1 | nt | nt | 12% | nt | nt
Cc1c(C(=O)Nc2ccccc2)csc1-c1ccccc1 | 16% | 11% | 2% | -7% | -15%
Cc1[nH]c2ccccc2c1/C=N/Nc1nncn1N | 35µM* | 8.9µM* | ? | -5% | -8%
Cc1ccc(S(=O)(=O)Nc2ccc(N3CCCCC3)cc2)cc1 | 22µM* | 4% | ? | -4% | 2%
SMILES | G9a block | Sfp PPTase inh | 12-LOX inh | GRP78 ERSR act | VDR inh
C/C(=N\NC(=O)C1CC1c1ccc(C(C)(C)C)cc1)c1ccc(F)cc1 (configuration not stated) | nt | nt | 12% | nt | nt
CN(Cc1ccccc1Cl)C(=O)c1ccccc1O | nt | nt | -9% | nt | nt
COc1ccc(Nc2nc(-c3cccnc3)cs2)c(OC)c1 | nt | -17% | 18% | -3% | 15%
O=S(=O)(c1cccc(-c2csc(N/N=C/c3ccco3)n2)c1)N1CCOCC1 | 45µM* | 2% | -13% | -3% | -4%
CN1/C(=C/c2cc[n+](C)c3ccccc23)C=Cc2ccccc21 | 35µM* | -4% | nt | -8% | 1%
CC(C)(C)c1ccc(-c2nnc(SCC(=O)O)n2N)cc1 | 45µM* | 16% | -6% | -8% | 0%
